Values without a mark were called inactive.
Compound: C#CCNC(=O)CCSSCCC(=O)NCCc1ccc(C=O)c(C=O)c1
Assay: lysine labeling ratio R10:1 (500 µM / 50 µM probe), SILAC-ABPP in living cells; higher = lower intrinsic lysine reactivity toward the probe, active = 2 or less
Conditions: HeLa; probe concentrations 500 vs 50 µM
Procedure, shortened: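 Living SILAC light and heavy HeLa cells in PBS at room temperature were treated with an alkyne-tagged, disulfide-linked lysine probe at 50 µM or 500 µM, with forward and reverse label swaps. The mixed lysates were clicked to biotin-azide, digested with trypsin, captured on neutravidin, released with DTT, alkylated and run by LC-MS/MS on a TIMS-TOF Pro. R for each lysine is the filtered median high-probe/low-probe MS1 peptide ratio, taken again as the median over forward and reverse replicates. Any value above 20 is set to 20.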

UniProt P21333, sequence (P21333 whole entry): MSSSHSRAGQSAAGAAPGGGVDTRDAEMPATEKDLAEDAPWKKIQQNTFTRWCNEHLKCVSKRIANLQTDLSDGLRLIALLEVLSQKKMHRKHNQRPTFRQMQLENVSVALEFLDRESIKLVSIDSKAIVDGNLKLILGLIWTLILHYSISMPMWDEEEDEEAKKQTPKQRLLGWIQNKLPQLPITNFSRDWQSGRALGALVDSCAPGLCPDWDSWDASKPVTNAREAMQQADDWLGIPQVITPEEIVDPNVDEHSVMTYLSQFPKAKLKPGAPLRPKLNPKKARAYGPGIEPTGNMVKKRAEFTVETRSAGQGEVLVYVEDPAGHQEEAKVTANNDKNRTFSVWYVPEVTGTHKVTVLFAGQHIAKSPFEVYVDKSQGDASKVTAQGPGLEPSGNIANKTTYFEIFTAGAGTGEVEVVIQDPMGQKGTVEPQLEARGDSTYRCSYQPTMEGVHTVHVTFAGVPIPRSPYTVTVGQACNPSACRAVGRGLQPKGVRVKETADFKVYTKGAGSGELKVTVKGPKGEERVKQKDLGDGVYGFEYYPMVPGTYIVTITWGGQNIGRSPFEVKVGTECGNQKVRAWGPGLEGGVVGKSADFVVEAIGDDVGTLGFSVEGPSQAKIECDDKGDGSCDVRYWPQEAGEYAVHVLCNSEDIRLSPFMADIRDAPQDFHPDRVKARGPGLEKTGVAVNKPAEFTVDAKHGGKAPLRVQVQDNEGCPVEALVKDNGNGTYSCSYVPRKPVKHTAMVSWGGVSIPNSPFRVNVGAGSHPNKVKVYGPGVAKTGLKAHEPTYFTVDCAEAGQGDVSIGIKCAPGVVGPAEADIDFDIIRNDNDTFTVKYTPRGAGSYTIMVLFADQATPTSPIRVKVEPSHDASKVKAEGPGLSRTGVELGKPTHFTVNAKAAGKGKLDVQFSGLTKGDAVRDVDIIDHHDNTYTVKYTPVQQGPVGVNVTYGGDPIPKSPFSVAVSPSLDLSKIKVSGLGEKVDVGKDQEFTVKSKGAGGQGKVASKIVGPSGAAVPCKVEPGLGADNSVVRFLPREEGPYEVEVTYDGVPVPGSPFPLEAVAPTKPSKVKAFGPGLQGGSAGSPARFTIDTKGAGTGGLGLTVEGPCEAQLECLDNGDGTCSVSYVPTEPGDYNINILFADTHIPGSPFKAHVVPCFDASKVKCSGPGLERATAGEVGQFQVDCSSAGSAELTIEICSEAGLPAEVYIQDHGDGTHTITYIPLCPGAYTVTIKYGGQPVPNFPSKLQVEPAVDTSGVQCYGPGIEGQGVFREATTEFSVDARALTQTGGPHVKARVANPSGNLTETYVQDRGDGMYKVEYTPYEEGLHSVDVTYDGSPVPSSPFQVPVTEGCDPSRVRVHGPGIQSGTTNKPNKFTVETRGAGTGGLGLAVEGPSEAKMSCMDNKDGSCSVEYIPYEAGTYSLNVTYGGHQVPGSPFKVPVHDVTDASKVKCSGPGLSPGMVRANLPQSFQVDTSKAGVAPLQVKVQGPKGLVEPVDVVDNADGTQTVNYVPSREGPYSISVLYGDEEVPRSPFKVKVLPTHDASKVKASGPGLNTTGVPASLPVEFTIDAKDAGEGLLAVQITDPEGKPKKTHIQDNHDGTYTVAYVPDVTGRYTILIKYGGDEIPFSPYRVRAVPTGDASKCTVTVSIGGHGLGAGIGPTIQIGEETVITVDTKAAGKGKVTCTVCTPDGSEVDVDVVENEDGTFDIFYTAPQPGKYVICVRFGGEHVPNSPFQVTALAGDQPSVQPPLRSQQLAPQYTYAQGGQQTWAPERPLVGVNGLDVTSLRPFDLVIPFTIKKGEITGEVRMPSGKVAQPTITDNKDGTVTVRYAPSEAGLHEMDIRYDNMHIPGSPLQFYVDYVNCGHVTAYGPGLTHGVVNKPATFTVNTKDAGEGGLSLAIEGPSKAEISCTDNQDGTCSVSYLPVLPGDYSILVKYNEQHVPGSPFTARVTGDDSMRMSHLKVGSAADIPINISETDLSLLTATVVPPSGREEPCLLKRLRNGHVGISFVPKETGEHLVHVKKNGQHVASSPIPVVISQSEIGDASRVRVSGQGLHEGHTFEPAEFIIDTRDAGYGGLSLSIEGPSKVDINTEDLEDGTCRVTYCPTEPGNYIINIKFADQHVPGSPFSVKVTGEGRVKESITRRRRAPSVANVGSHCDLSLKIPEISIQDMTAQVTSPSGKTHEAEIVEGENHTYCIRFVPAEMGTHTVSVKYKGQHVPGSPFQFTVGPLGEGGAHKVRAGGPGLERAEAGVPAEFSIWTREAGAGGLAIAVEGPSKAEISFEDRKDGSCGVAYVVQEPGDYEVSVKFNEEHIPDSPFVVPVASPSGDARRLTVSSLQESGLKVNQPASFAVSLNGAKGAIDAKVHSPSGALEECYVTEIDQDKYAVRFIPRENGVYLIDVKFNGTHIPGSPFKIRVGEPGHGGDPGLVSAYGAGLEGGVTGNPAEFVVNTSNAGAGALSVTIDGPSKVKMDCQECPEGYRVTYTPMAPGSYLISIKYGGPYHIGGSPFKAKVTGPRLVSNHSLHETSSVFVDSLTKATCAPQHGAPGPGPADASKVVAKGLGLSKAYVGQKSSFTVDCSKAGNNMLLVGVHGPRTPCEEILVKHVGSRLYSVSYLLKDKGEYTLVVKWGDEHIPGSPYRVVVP
UniProt P07814, sequence (P07814 whole entry): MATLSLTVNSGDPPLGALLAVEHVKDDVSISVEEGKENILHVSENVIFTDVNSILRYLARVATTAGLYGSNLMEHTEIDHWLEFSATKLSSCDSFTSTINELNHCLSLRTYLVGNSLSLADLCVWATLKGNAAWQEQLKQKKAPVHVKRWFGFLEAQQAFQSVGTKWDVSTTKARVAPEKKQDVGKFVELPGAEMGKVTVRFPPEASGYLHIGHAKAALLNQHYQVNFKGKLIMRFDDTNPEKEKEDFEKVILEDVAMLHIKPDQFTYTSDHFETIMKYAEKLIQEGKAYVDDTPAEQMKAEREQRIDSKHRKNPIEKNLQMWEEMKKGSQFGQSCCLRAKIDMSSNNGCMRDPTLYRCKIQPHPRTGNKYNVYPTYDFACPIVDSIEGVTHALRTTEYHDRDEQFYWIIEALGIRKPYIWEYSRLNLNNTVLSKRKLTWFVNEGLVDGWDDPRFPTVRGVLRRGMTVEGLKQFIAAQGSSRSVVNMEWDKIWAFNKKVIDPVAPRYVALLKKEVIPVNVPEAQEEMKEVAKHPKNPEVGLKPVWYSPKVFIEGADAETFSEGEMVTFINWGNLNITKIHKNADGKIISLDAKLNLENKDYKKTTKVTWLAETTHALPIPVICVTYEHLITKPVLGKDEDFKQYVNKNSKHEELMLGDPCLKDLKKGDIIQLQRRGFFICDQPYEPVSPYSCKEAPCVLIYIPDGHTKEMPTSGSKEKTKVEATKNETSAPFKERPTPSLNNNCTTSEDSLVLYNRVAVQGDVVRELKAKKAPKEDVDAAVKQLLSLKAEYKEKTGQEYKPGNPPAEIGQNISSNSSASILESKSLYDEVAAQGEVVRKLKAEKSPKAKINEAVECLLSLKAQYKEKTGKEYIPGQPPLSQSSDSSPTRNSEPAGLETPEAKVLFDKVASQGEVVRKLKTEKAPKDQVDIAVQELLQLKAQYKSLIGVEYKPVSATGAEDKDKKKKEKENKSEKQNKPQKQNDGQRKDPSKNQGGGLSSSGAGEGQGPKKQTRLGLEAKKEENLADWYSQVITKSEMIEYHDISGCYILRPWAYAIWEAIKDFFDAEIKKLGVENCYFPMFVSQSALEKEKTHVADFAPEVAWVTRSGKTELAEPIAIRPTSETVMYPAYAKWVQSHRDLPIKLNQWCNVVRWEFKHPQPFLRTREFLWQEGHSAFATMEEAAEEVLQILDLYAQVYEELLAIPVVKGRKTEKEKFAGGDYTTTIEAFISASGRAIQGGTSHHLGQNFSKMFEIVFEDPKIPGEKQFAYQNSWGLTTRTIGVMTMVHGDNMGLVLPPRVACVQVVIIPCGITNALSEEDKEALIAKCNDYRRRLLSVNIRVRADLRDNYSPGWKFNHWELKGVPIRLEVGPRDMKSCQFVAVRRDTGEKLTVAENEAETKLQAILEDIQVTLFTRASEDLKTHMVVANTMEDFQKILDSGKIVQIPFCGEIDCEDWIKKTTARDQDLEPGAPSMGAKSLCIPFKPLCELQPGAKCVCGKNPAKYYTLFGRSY
UniProt Q15046, sequence (Q15046 whole entry, looked up): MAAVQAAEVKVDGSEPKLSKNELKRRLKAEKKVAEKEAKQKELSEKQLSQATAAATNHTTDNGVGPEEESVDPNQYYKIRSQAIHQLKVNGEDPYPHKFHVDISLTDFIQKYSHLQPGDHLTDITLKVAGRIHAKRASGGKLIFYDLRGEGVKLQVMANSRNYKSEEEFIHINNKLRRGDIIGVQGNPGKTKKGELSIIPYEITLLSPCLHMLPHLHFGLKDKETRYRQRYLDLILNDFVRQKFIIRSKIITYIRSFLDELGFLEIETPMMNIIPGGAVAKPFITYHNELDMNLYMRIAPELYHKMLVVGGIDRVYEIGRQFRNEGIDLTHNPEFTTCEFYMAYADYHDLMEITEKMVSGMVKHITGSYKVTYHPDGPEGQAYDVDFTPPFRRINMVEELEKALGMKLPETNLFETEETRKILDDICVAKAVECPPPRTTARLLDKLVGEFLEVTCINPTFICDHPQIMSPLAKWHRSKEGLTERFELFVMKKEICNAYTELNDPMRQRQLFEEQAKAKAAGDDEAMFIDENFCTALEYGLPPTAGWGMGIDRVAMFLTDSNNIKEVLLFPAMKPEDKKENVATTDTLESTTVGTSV

Target | lysine labeling ratio R10:1
LAMC1 (lysine site: K1355) (UniProt P11047) | 1.67 (active)
HSPA9 (lysine site: K106) (UniProt P38646) | 6.72
UniProt Q15046 (lysine site: K479) | 1.78 (active)
FLNA (lysine site: K523) (UniProt P21333) | 3.84
ITGB1 (lysine site: K93) (UniProt P05556) | 2.06
EPRS (lysine site: K498) (UniProt P07814) | 2.78
ROBO1 (lysine site: K137) (UniProt Q9Y6N7) | 5.8
SPTAN1 (lysine site: K719) (UniProt Q13813) | 3.93
CDH2 (lysine site: K448) (UniProt P19022) | 3.81
UniProt Q15149 (lysine site: K2309) | 2.6
AHNAK (lysine site: K2993) (UniProt Q09666) | 1 (active)
